# MRP resist rev = MRP-mediated drug resistance reversal; 85,000 tested, 0.04% active; H69AR cells + 2 uM doxorubicin, CellTiter-Glo, 72 h; differential viability (reversal), % at 10 µM;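 active = viability drop by adding the cancer drug above about 55%, with treated viability meeting a 40% cutoff, limit read from the data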;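 note: viability without doxorubicin minus viability with 2 µM doxorubicin for each compound; larger differential means the compound sensitizes cells more to doxorubicin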
# Phagocyt inh = blocks phagocytosis by macrophages; J774A.1 macrophage IgG-bead phagocytosis, imaging; inhibition, % at 5 µM; 110,000 tested, 0.07% active;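 active = inhibition above the mean of the plate negative controls plus 5 SD, cut at about 13% in these data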;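 note: phagocytic index as fraction of beads internalized from green versus red external bead signal; plate controls were DMSO negative control for no effect and cytochalasin-D positive control for full effect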
# MRP1 act = activators of MRP-1 | viability increase, % at 10 µM | 140,000 tested, 0.61% active | H69AR cells + doxorubicin, viability rescue, CellTiter-Glo | AID 799;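 active = viability gain under doxorubicin at or above a set limit, the compound median plus 3 SD, cut at about 4.7% in these data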;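 note: MRP-1 overexpressing cells given doxorubicin 25 µM after compound pretreatment; 18-22 h compound pretreatment then 72 h with doxorubicin before readout; 0% = doxorubicin-only wells and 100% = vehicle-treated cells without doxorubicin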
# * marks the source's active call; other numbers are inactive results; . = not tested or not shown. The list is not random: actives were taken first. Their share in the collection is about 0.69%.
SMILES,MRP resist rev,Phagocyt inh,MRP1 act
O=C(Nc1ccc(C2CC2(Cl)Cl)cc1)c1ccccc1Br (configuration not stated),.,-1,11*
C=CCOC(=O)C1=C(C)N=C2SCCC(=O)N2C1c1cccs1 (configuration not stated),5,8,-3
O=C(CCN1C(=O)S/C(=C/c2ccc(Cl)cc2)C1=O)N1CCOCC1,.,-8,-3
Cc1ccc(NC(=O)CSc2nnc(-c3cccs3)n2Cc2ccco2)cc1,13,-1,6.1*
Cc1nc(/N=C(\N)NC(=O)c2ccccc2)nc2ccccc12,.,0,-2
Cc1cc(NC(=O)CSc2nc(-c3ccccc3)c(C#N)c(=O)[nH]2)no1,4,0,9.1*
COc1ccc(C(=O)/C=C/Nc2ccc(S(=O)(=O)Nc3onc(C)c3C)cc2)cc1,.,-2,-1
CCc1nnc(NC(=O)C2Cc3ccccc3CN2S(=O)(=O)c2ccc(C)cc2)s1 (configuration not stated),-22,.,-1
O=C(COc1nsnc1N1CCOCC1)N/N=C/c1ccccc1O,.,2,5.5*
CCCCN(C(=O)c1cc2ccccc2o1)c1c(N)n(CCC)c(=O)[nH]c1=O,.,-11,-1
Cc1ccc(/C=N/Nc2ncc(Cl)cc2Cl)s1,-5,0,-5
O=C(NCCc1ccccc1)C(=O)c1c(-c2ccccc2)cc2ccccn12,.,-2,8.3*
Cc1cc(Br)c2nc3c(c(C(=O)O)c2c1)CCCCC3,.,-8,0
CC(=O)/C(C#N)=C1\NC(=O)C(Cc2ccccc2)S1 (configuration not stated),7,.,4.9*
Cc1cc(NC(=O)CSc2nc3ccccc3[nH]2)no1,6,1,-3
O=C(Nc1ccccc1C(=O)NC(Cc1ccccc1)C(=O)NC1CCCCC1)c1ccccc1 (configuration not stated),.,-6,-2
Cn1c(NCc2ccccc2)nc2c1c(=O)n(Cc1ccc(Br)cc1)c(=O)n2C,19,0,0
COc1ccc(/C=N/Nc2cc(N(C)C)nc(N(C)C)n2)cc1,.,-14,0
CCN(CC1COc2ccccc2O1)C(=S)Nc1ccccc1 (configuration not stated),.,-2,-1
COC(=O)C1=C(C)N(CCc2ccc(OC)c(OC)c2)C(=O)/C1=C\c1ccc(O)cc1,.,-3,-4
O=C(COC(=O)CCC(NC(=O)OCc1ccccc1)C(=O)OCC(=O)Nc1ccccc1)Nc1ccccc1 (configuration not stated),.,-5,0
O=C(CSc1nc2ccccc2c(=O)[nH]1)c1cccs1,-4,-1,-1
Clc1ccc(-c2csc(N3CCSCC3)n2)cc1,.,-10,0
COc1ccc(CNc2nc3c(c(=O)n(Cc4ccc(Br)cc4)c(=O)n3C)n2C)cc1,0,2,5.2*
Cc1ccccc1-n1c(SCC(=O)NC(N)=O)nc2sc(-c3ccccc3)cc2c1=O,.,0,-3
SMILES,MRP resist rev,Phagocyt inh,MRP1 act
CCOC(=O)Cc1csc(NC(=O)c2sc3nc4c(C)cc(C)cc4cc3c2N)n1,.,-1,2
Cc1ccc(/C=C/C(=O)NC2CCCCCCC2)o1,.,-1,-5
Cc1ccccc1NC(=O)COc1nsnc1N1CCOCC1,-4,1,0
Cc1cc(Oc2cc(N)cc([N+](=O)[O-])c2)ccc1Cl,.,.,-2
CCOC(=O)CCCCC(=O)c1[nH]c(=O)[nH]c1CSc1nc(-c2ccccc2)c(C#N)c(=O)[nH]1,3,1,6.4*
C=CCNc1sc(C(=O)c2ccccc2)c(N)c1-c1nc2ccccc2s1,0,-1,3
CC(C)(C)CNc1cc(N2CCCC2)ccc1[N+](=O)[O-],.,.,4.8*
O=C1c2ccccc2-c2nc3ccccc3n21,7,.,8.3*
Cc1nnc(SCC(=O)Nc2ccc3c(c2)COC3=O)n1-c1ccccc1,.,0,1
CCc1ccc(/C(C)=N/Nc2cc(Cl)nc(C)n2)cc1,.,.,7.9*
COc1cccc(/C=N/NC(=O)C(=O)NCc2ccco2)c1O,.,-1,6.0*
Cc1ccccc1NC(=O)Nc1nnc(Cc2ccc([N+](=O)[O-])cc2)s1,.,-7,-4
O=C(CCc1ccccc1)N/N=C/c1cc(Br)ccc1O,.,-7,6.4*
CCOC(=O)c1c(C)n(C)c2cc(-c3ccc(F)cc3)c(O)cc12,.,-9,1
CCc1nccn1S(=O)(=O)c1ccc(Br)cc1Br,10,0,-2
Cc1ccc(CCNC(=O)C2CCCN(S(=O)(=O)c3c(C)noc3/C=C/N(C)C)C2)cc1 (configuration not stated),-3,.,-1
Cc1ccc(NC(=O)CCSc2nnnn2-c2ccc3c(c2)OCO3)cc1C,14,-1,6.2*
N#Cc1nc(-c2ccc(OCc3ccccc3)cc2)oc1NCc1cccnc1,-12,-1,-3
Cc1cc(C)nc(NN=C(c2ccccc2)c2ccccc2)n1,.,-4,-1
